In PubChem BioAssay AID652154 (Broad Institute, 2013):
About 4,200 (1.2%) of roughly 360,000 compounds were called active. This is one part of a sample in which actives are shown more often than they occur. Unmarked numbers belong to inactive results.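 Rule for the calls: active = mean replicate inhibition at least 60% with every replicate also reaching 60%; inconclusive = only one of the two criteria is met; inactive = mean below 60% and not all replicates reaching 60%.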

Assay: inhibitors of PAX8-driven TPO luciferase reporter, primary screen, RMG-I cells, single concentration (AID 652154);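 note: luciferase light reporting Pax8 driven TPO promoter activity; plate controls were median of neutral control wells for no effect and mitoxantrone controls for full effect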
Conditions: SteadyGlo, 24 h, at 12.6 µM, stronger effect = higher value

| SMILES | inhibition |
| --- | --- |
| C[C@@H]1CN([C@H](C)CO)C(=O)Cc2cc(NC(=O)Nc3ccccc3)ccc2O[C@H]1CN(C)Cc1ccc(Cl)c(Cl)c1 | 8.31% |
| Cc1noc(C)c1S(=O)(=O)Nc1ccc2c(c1)CC(=O)N([C@@H](C)CO)C[C@@H](C)[C@@H](CN(C)C(=O)Nc1ccc(C(F)(F)F)cc1)O2 | 4.57% |
| CN(C)C(=O)[C@@H]1[C@@H](CO)[C@@H]2Cn3c(cccc3=O)[C@@H]2N1C(=O)C1CCC1 | -6.21% |
| COc1ccc(CN(C)C[C@H]2OCCCC[C@@H](C)Oc3ccc(NC(=O)Nc4cccc5ccccc45)cc3C(=O)N([C@H](C)CO)C[C@@H]2C)cc1 | 14.2% |
| Cc1cc(C)n2nc(CNS(=O)(=O)c3c(F)c(F)c(F)c(F)c3F)nc2n1 | 85.5% (active) |
| CCCNC(=O)N1CC2(C1)[C@@H](c1ccccc1)[C@@H](CO)N2C(=O)CC1CC1 | -12.2% |
| C[C@@H]1CCCCO[C@H](CN(C)Cc2ccc(C(F)(F)F)cc2)[C@H](C)CN([C@H](C)CO)C(=O)c2cc(NC(=O)Nc3ccc(F)cc3)ccc2O1 | 92.5% (active) |
| Cc1ccccc1-c1ccc([C@@H]2[C@@H](CO)N3CCCCN(C(=O)Nc4cccc(F)c4)C[C@H]23)cc1 | 10.4% |
| C[C@H](CO)N1C[C@H](C)[C@@H](CN(C)S(=O)(=O)c2cccc(F)c2)Oc2cc(C#CCN(C)C)ccc2S1(=O)=O | 14.6% |
| COCC(=O)Nc1ccc2c(c1)OC[C@@H](C)N(C(=O)CC1CC1)C[C@@H](C)[C@@H](OC)CN(C)C2=O | -0.715% |
| COC(=O)CSc1nnc(NC(=O)CCc2ccccc2)s1 | -0.955% |
| CCCNC(=O)Nc1ccc2c(c1)C(=O)N(C)C[C@@H](OC)[C@H](C)CN(C(=O)C1CCCCC1)[C@H](C)CO2 | 12.3% |
| COCC(=O)N(C[C@H]1N[C@H](CO)[C@H]1c1ccc(C2=CCCCC2)cc1)C(C)C | 2.09% |
| Cc1ccc(S(=O)(=O)N(C)C[C@@H]2Oc3cc(C4=CCCC4)ccc3S(=O)(=O)N([C@@H](C)CO)C[C@@H]2C)cc1 | 36.4% |
| Cc1ccc(C)c(OCC(=O)N2CCN(C(=O)c3ccco3)CC2)c1 | 64.3% (active) |
| C=C1C(=O)OC2C1CCC(C)=CCCC1(C)OC21 (stereo not drawn) | 108% (active) |
| COc1ccc(NC(=O)Nc2ccc3c(c2)C(=O)N([C@H](C)CO)C[C@H](C)[C@@H](CN(C)C(=O)NC2CCCCC2)OCCCC[C@@H](C)O3)cc1 | 19.9% |
| CCN(CC)CCN(C(=O)c1ccc2c(c1)CCCC2)c1nc2c(OC)cccc2s1 | 14.3% |
| C[C@@H]1CCCCO[C@@H](CN(C)C(=O)CCC(F)(F)F)[C@@H](C)CN([C@H](C)CO)C(=O)c2cc(NC(=O)Nc3ccccc3)ccc2O1 | -44.3% |
| C[C@H]1CN([C@@H](C)CO)C(=O)c2cc(NC(=O)Nc3ccccc3)ccc2O[C@H]1CN(C)C(=O)Nc1ccc(F)cc1 | -5.44% |
| Cc1ccc(-c2cn3cc(C)ccc3n2)cc1 | 91.9% (active) |
| COc1cccc(S(=O)(=O)N2CCCCN3[C@H](CO)[C@H](c4ccc(C#CC5CC5)cc4)[C@H]3C2)c1 | 12.2% |
| C[C@H]1CN([C@@H](C)CO)C(=O)Cc2cc(NC(=O)Nc3ccc4c(c3)OCO4)ccc2O[C@H]1CN(C)Cc1ccc(C(=O)Nc2ccccc2N)cc1 | 37.5% |
| CC(C)NC(=O)N1C[C@H]2[C@@H](c3ccccc31)[C@H](CO)N2C(=O)c1ccccc1F | -9.19% |
| C[C@@H]1CCCCO[C@H](CN(C)C(=O)Nc2ccc(C(F)(F)F)cc2)[C@@H](C)CN([C@@H](C)CO)C(=O)c2cc(NS(=O)(=O)c3cccs3)ccc2O1 | 80.1% (active) |
| C[C@@H]1CCCCO[C@@H](CN(C)C(=O)NC2CCCCC2)[C@H](C)CN([C@@H](C)CO)C(=O)c2cc(NC(=O)Nc3ccc(F)cc3)ccc2O1 | 17.7% |

| SMILES | inhibition |
| --- | --- |
| COc1ccc(S(=O)(=O)Nc2ccc3c(c2)CC(=O)N([C@H](C)CO)C[C@H](C)[C@H](CN(C)Cc2ccc(C(F)(F)F)cc2)O3)cc1 | 7.06% |
| COc1ccc(S(=O)(=O)N2CCCCN3[C@H](C2)[C@H](c2ccc(C4=CCCC4)cc2)[C@@H]3CO)cc1 | 9.85% |
| CCCN1C[C@@H](C)[C@@H](OC)CN(C)C(=O)c2ccc(NC(=O)c3ccc(F)cc3)cc2OC[C@@H]1C | -1.32% |
| O=C(C[C@@H]1CC[C@@H]2[C@H](COC[C@H](O)CN2C(=O)c2ccncc2)O1)NCc1cc(F)cc(F)c1 | -12.3% |
| CC(=O)Nc1c2c(nn1-c1cccc(C)c1)CSC2 | 13.4% |
| C/C=C/c1ccc([C@@H]2[C@H](CO)N(C(C)=O)[C@H]2CN(CC)C(=O)CN(C)C)cc1 | 9.68% |
| Cc1ccc(S(=O)(=O)Nc2ccc3c(c2)C(=O)N([C@@H](C)CO)C[C@@H](C)[C@H](CN(C)Cc2ccc(C(F)(F)F)cc2)O3)cc1 | 10.1% |
| C[C@@H]1CN([C@@H](C)CO)C(=O)Cc2cc(NC(=O)Nc3ccc(C(F)(F)F)cc3)ccc2O[C@H]1CN(C)Cc1ccc(C(=O)O)cc1 | -5.6% |
| OCCCNc1nccc(-c2cc(Nc3cccc(Cl)c3)ncn2)n1 | 107% (active) |
| O=C(C1CCCC1)N1CC(=O)N2[C@H](CO)[C@H](c3ccc(Br)cc3)[C@H]2C1 | -9.22% |
| CC(C)NC(=O)N[C@@H]1CC[C@H](CCn2cc(-c3ccccc3)nn2)O[C@H]1CO | -6.01% |
| CC(C)C#Cc1ccc2c(c1)O[C@@H](CN(C)C(=O)Nc1ccccc1)[C@H](C)CN([C@H](C)CO)S2(=O)=O | 15.8% |
| O=C(CC1CC1)N1CC(=O)N2[C@H](CO)[C@H](c3ccc(C#Cc4ccc(F)cc4)cc3)[C@@H]2C1 | 2.13% |
| Cc1ccccc1S(=O)(=O)N1CC[C@H]2[C@H](CO)Nc3ccc(-c4cccc(F)c4)cc3[C@H]21 | -9.62% |
| O=C1NC(Cc2ccccc2)c2nc3ccc(Br)cc3c(=O)n2-c2cc3ccccc3cc21 (stereo not drawn) | 34.1% |
| C[C@@H]1CCCCO[C@H](CN(C)S(=O)(=O)c2ccc(Cl)cc2)[C@H](C)CN([C@@H](C)CO)C(=O)c2cc(NS(=O)(=O)c3cccs3)ccc2O1 | 35.2% |
| COc1ccc(CN(C)C[C@@H]2OCCCC[C@@H](C)Oc3ccc(NC(=O)Nc4ccc(C(F)(F)F)cc4)cc3C(=O)N([C@H](C)CO)C[C@H]2C)cc1 | -16.7% |
| C[C@@H]1CN([C@H](C)CO)C(=O)c2cccc(NS(=O)(=O)c3ccc(F)cc3)c2O[C@H]1CN(C)Cc1ccc(Oc2ccccc2)cc1 | 16.4% |
| COc1ccc(C(C#N)=C2C=CC(=NO)c3ccccc32)cc1 | 70.5% (active) |
| CCC(=O)Nc1ccc2c(c1)C(=O)N(C)[C@@H]1CC[C@@H](CC(=O)Nc3cccc(OC)c3)O[C@@H]1CO2 | 8.78% |
| C[C@H](CO)N1C[C@H](C)[C@@H](CN(C)Cc2ccc(Cl)c(Cl)c2)Oc2ccc(NC(=O)Nc3ccc(C(F)(F)F)cc3)cc2CC1=O | 99.1% (active) |
| COc1ccc(S(=O)(=O)N2CCCCN3[C@H](CO)[C@@H](c4ccc(C#CC(C)C)cc4)[C@H]3C2)cc1 | 76.3% (active) |
| COc1ccc(NC(=O)N(C)C[C@H]2Oc3ccc(N(C)C)cc3C(=O)N([C@@H](C)CO)C[C@H]2C)cc1 | -20.3% |
| Cc1ccc(S(=O)(=O)Nc2ccc3c(c2)CC(=O)N([C@@H](C)CO)C[C@H](C)[C@H](CN(C)Cc2ccccc2)O3)cc1 | -12.9% |
| C[C@@H]1CN([C@@H](C)CO)C(=O)Cc2cc(NC(=O)CCCN(C)C)ccc2O[C@@H]1CN(C)Cc1ccc(-c2ccccc2)cc1 | 10.4% |
| Cc1ccc(S(=O)(=O)NC(C(=O)N2CCOCCOCCOCCOCC2)c2ccccc2)cc1 (stereo not drawn) | 5.5% |

| SMILES | inhibition |
| --- | --- |
| C[C@@H]1CCCCO[C@@H](CN(C)Cc2ccccc2)[C@H](C)CN([C@H](C)CO)C(=O)c2cc(NS(=O)(=O)c3cccs3)ccc2O1 | 6.46% |
| O=c1oc2ccccc2cc1-c1cn(-c2ccccc2)c(=S)[nH]1 | 62.6% (active) |
| O=C(CCCO)N/N=C/c1cc(Br)ccc1O | 65% (active) |
| Cc1ccc(N)cc1CN1CCN(c2ncc(Cc3ccccc3)cn2)CC1 | -0.199% |
| C[C@@H]1CN([C@@H](C)CO)S(=O)(=O)c2ccc(C#Cc3ccccc3F)cc2O[C@H]1CN(C)C(=O)c1ccc2c(c1)OCO2 | 101% (active) |
| C[C@@H]1CN([C@H](C)CO)C(=O)Cc2cc(NC(=O)Nc3ccc4c(c3)OCO4)ccc2O[C@H]1CN(C)Cc1ccc(C(F)(F)F)cc1 | 13.6% |
| COc1ccc(NC(=O)O[C@H]2[C@H](OC(=O)Nc3ccc4c(c3)OCO4)[C@@H](OC(=O)Nc3ccc4c(c3)OCO4)[C@@H](OC)O[C@@H]2CO)cc1 | 14.1% |
| CC(=O)N1CCCCN2[C@H](CO)[C@H](c3ccc(-c4ccccc4)cc3)[C@@H]2C1 | 8.11% |
| O=C(NCc1nnnn1-c1ccc(Cl)cc1)c1ccc2c(c1)OCO2 | 2.39% |
| COC(=O)C(CC#Cc1ccc2c(c1)[C@]1(C(=O)N2)[C@H](c2ccccc2OCCO)N2[C@H](c3ccccc3)[C@H](c3ccccc3)OC(=O)[C@H]2[C@@H]1C(N)=O)C(=O)OC | 92.9% (active) |
| C[C@@H]1CN([C@H](C)CO)C(=O)Cc2cc(NC(=O)CCN3CCOCC3)ccc2O[C@@H]1CN(C)S(C)(=O)=O | -16.5% |
| C/C=C/c1ccc([C@H]2[C@@H](CO)N(C(=O)CN(C)C)C23CN(C(=O)C2CCCC2)C3)cc1 | -21.3% |
| COc1cccc(S(=O)(=O)N(C)C[C@@H]2Oc3cc(C4=CCCCC4)ccc3S(=O)(=O)N([C@H](C)CO)C[C@H]2C)c1 | 65.8% (active) |
| C[C@@H]1CCCCO[C@H](CN(C)C(=O)Nc2ccccc2)[C@H](C)CN([C@H](C)CO)C(=O)c2cc(NC(=O)Nc3ccccc3)ccc2O1 | 10.5% |
| CN1CCN(c2ccc(NC(=O)c3ccc4c(c3)[nH]c(=O)n4Cc3ccc(F)cc3)cc2)CC1 | 1.33% |
| Cc1noc(C)c1S(=O)(=O)Nc1ccc2c(c1)C(=O)N([C@@H](C)CO)C[C@@H](C)[C@@H](CN(C)Cc1ccccc1)OCCCC[C@H](C)O2 | 27.1% |
| Cc1ccc(S(=O)(=O)Nc2ccc3c(c2)C(=O)N([C@@H](C)CO)C[C@@H](C)[C@@H](CN(C)Cc2ccc(C(F)(F)F)cc2)OCCCC[C@@H](C)O3)cc1 | 105% (active) |
| O=C(C[C@@H]1CC[C@H]2[C@@H](COC[C@@H](O)CN2Cc2nccs2)O1)NCc1ccc(-c2ccccc2)cc1 | 23% |
| CC1=C(C(=O)OC2CCCCC2)C(c2ccccc2F)NC(=O)N1 (stereo not drawn) | 23.9% |
| CC(=O)N1[C@H](CNC(=O)CN(C)C)[C@H](c2ccc(C3=CCCC3)cc2)[C@@H]1CO | 10.8% |
| CN1CCN(C(=O)C[C@@H]2CC[C@@H]3[C@H](COC[C@@H](O)CN3Cc3cccc(F)c3)O2)CC1 | -11.1% |
| C[C@H](O)C#Cc1ccc2c(c1)O[C@@H](CN(C)Cc1cncnc1)[C@H](C)CN([C@H](C)CO)S2(=O)=O | 8.97% |
| COc1ccc(CN(C)C[C@@H]2OCCCC[C@@H](C)Oc3ccc(NS(=O)(=O)c4ccc(F)cc4)cc3C(=O)N([C@@H](C)CO)C[C@H]2C)cc1 | -7.37% |
| C[C@@H]1CN([C@H](C)CO)S(=O)(=O)c2ccc(C#Cc3ccccc3F)cc2O[C@@H]1CN(C)C(=O)c1ccc2c(c1)OCO2 | 73.7% (active) |
| CC(C)c1cn(CC[C@@H]2CC[C@@H](NC(=O)C3CCC3)[C@@H](CO)O2)nn1 | 2.99% |
| O=C(C1CCOCC1)N1CC(=O)N2[C@H](CO)[C@H](c3ccc(C#Cc4cccc(F)c4)cc3)[C@H]2C1 | -14.5% |
